About 8,600 (12%) of roughly 69,000 compounds showed an effect of 50% or more. What follows is part of a selection rich in strong results, with near analogues and random picks from the rest.
Test system: Plasmodium berghei
Test: Screen against P. berghei liver stage (PbLuc), transformed with Luciferase, at 10uM
Type: functional, HepG2
Settings: tested at 10 uM

| SMILES | INHIBITION |
| --- | --- |
| CNc1nc(CNC(=O)Nc2cccc(C(C)OC)c2)cs1 (configuration not stated) | 13.957% |
| CC(CC(=O)Nc1ncn(CC(=O)N2CCCCCC2)n1)C1CC1 (configuration not stated) | -28.8% |
| Cc1noc(CC2CCN(C(=O)C(c3ccccc3C)N(C)C)CC2)n1 (configuration not stated) | -21.1% |
| CC(CO)NS(=O)(=O)c1cccc(C(C)C)c1 (configuration not stated) | 26.6% |
| CCCC(=O)n1ccn(S(=O)(=O)c2ccc(C)cc2)c1=O | 5.18% |
| COCc1noc(-c2ccc(N3CCCCC3CO)nc2)n1 (configuration not stated) | 90.1% |
| CCN1CCOCC2(CCCN(C(=O)c3ccncc3F)C2)C1 (configuration not stated) | 27.2% |
| O=C(Cc1cccc(O)c1)N1CCCC(OCc2cccnc2)C1 (configuration not stated) | 36.2% |
| Cc1nc(CN(C)C2CCN(CC3CCC3)C2)no1 (configuration not stated) | 18.2% |
| O=C(c1ccccc1F)N1CCCC1Cn1c(=O)oc2ccccc21 (configuration not stated) | -1.4% |
| COc1ccc(OC2CCN(C(=O)[C@@H](N)Cc3c[nH]cn3)CC2)cc1 | 23.3% |
| Cc1occc(=O)c1OCc1noc(C(=O)NC(C)C)n1 | 42.8% |
| Cc1cnc(N2CCOC3(CCCN(CC(=O)N(C)C)C3)C2)nc1 (configuration not stated) | -29.8% |
| Cc1noc(C)c1CC(=O)N1CCCN(Cc2cscn2)CC1 | 57.4% |
| C[C@@H]1CN(Cc2nc(C(N)=O)no2)CC[C@@]1(O)C1CC1 | 6.26% |
| CCc1ccc2nc(NCC(O)CO)cc(C)c2c1 (configuration not stated) | 50.7% |
| CN(C)C(C)(C)CNCc1cn(C)nc1-c1cccnc1 | 23.7% |
| Cc1cnn(CC2CN(Cc3nc4ccccc4o3)CCO2)c1 (configuration not stated) | -61.4% |
| COCCN1C2(CCN(CC3CC3)C2)c2ccccc2S1(=O)=O (configuration not stated) | -54.9% |
| O=C(CCNc1ncccn1)Nc1cc(C(F)(F)F)c[nH]c1=O | -1.7% |
| CC(C)c1nc(CSc2nnc(-c3cccs3)n2CC(N)=O)no1 | -49.7% |
| O=C(NCCCNc1ccc(C(F)(F)F)cn1)c1ccc(F)cc1F | -23.9% |

| SMILES | INHIBITION |
| --- | --- |
| Cc1nc(C2CCCN2CC(=O)NCCOc2ccc(F)cc2)no1 (configuration not stated) | 55.15% |
| CC(C)CS(=O)(=O)N1C[C@@H]2C[C@H](C(=O)N(C)C)[C@H](C1)O2 | 37.5% |
| CCS(=O)(=O)Cc1nnnn1-c1ccccc1 | 61.1% |
| COCC1CC2(CCN(Cc3nc(C)cs3)CC2)CO1 (configuration not stated) | 14.9% |
| CC(C)n1cnc2c1C(C(=O)N1CCCC1)N(CC1CC1)CC2 (configuration not stated) | 13.7% |
| COc1ccccc1C1(C(=O)N2CCCC(c3cc(C)[nH]n3)C2)CC1 (configuration not stated) | -14.6% |
| CC(=O)N1CC[C@@]2(O)CCCC[C@H]2[C@@H]1c1ccccc1 | 45% |
| COc1ccc(Cl)c(-c2noc3ncn(CCC(=O)O)c(=O)c23)c1 | 25.9% |
| Cc1ccc(C(=O)NC2CCN(C(C)C)C2)c(=O)[nH]1 (configuration not stated) | 20.8% |
| Cc1nocc1C(=O)N1CCOC2(COCCN(CC3CC3)C2)C1 (configuration not stated) | 1.7% |
| O=S1(=O)CCC(CNc2cc(-c3ccccc3)nc3ccnn23)C1 (configuration not stated) | 93.6% |
| COCCCNC1CCCN(c2ccc(C)nn2)C1 (configuration not stated) | -28.7% |
| Cn1ccc(C(=O)NC2CCC23CCN(CC2CCOCC2)CC3)c1 (configuration not stated) | 12% |
| CN(C)CCN(Cc1ccccn1)C(=O)Nc1cccc(F)c1 | 18.9% |
| Cc1ccc(-c2noc(CCC(=O)NC(C)Cn3cccn3)n2)cc1 (configuration not stated) | 22.6% |
| CN1CCC(N(CCc2ccccc2)C(=O)c2ccoc2)CC1 | 32.8% |
| CCCc1nccn1-c1ccc(C(C)O)cc1 (configuration not stated) | -20.6% |
| CCc1cnc(CN(C(C)=O)C2CCN(CCc3ccncc3)C2)o1 (configuration not stated) | 42.9% |
| N#CCCCOc1cccnc1NC(=O)Cc1ccccc1F | 65.2% |
| CCC(O)CN1CCN(C(=O)c2ccn(C)c(=O)c2)CC1 (configuration not stated) | 13.3% |
| Cc1cc(CN2CCC(C(=O)O)(n3ccc(-c4ccco4)n3)CC2)on1 | 1.48% |
| CCNC(=O)COc1ccccc1N1CCCC(C)C1 (configuration not stated) | 36.2% |

| SMILES | INHIBITION |
| --- | --- |
| CNS(=O)(=O)c1ccc(CNC(=O)Nc2cn[nH]c2)cc1 | 50.3% |
| CCc1cc(N2CCCC(CC)(C(=O)O)C2)nc(N2CCOCC2)n1 (configuration not stated) | 39.6% |
| CN(C)c1nccc(N2CCO[C@H]3CN(Cc4ccco4)C[C@H]32)n1 | -23.4% |
| CC(C)c1ccccc1NC(=O)N1C[C@H]2CC[C@@H](C1)N(C)C2=O | -14.5% |
| CCc1cccc(N2CCC(NC(=O)C3CCOCC3)CC2)c1 | 21.5% |
| Cc1cnc(CCNC(=O)C2CN(C(=O)Cc3ccc(F)cc3)C2)s1 | -3.15% |
| Cc1cc(C)c(C(=O)N2CCOC(c3cccs3)C2)c(=O)[nH]1 (configuration not stated) | -18.6% |
| Cc1nccn1Cc1nnc(C2CCCN(c3cnccn3)C2)n1C (configuration not stated) | 11.5% |
| Cc1cc(C)c2cc(CNCc3ccccc3)c3nn(C)c(=O)n3c2c1 | 73.4% |
| c1ccc(CNC[C@H]2COCc3nc4cccnc4n32)cc1 | 54.7% |
| COC(=O)[C@H](C)NC(=O)COc1nn(C)c2nc(C)cc(C)c12 | -10.2% |
| CCOc1ccc(CN(C)C2CCN(c3cc(C)nn3C)C2=O)cc1 (configuration not stated) | 24.7% |
| CC(=O)c1cnc(NCC2OCCc3ccccc32)nc1C (configuration not stated) | 74.9% |
| Cc1nn(C)c(C)c1CCn1cncc1-c1ccc2c(c1)CC(C)N2C (configuration not stated) | 22.8% |
| COC(=O)CN(C(=O)c1ccc(-n2ccnc2)cc1)C1CC1 | 6.23% |
| CN(C)C(=O)COc1ccccc1CN1CCOC2(CCCC2)C1 | 7.58% |
| CCc1nc(CC)n(CC(=O)NCc2cccc(C)c2)n1 | 13% |
| c1cc(-c2nnc(C3CCCN(CC4CCCCC4)C3)o2)ccn1 (configuration not stated) | 38.8% |
| CC(C)c1ccc(O)c(C(=O)NCc2cc[nH]n2)c1 | 12.8% |
| COCCCN1CCCN(C(C)C(=O)Nc2cccc(I)c2)CC1 (configuration not stated) | 85.1% |
| COC(=O)c1ccc(N(C(=O)c2cc(Cl)ccn2)C(C)C)c(C)c1 | 19.4% |
| Cc1csc2c(C3CCN(CCCOc4ccccc4)CC3)nc(C)n12 | 46.7% |

| SMILES | INHIBITION |
| --- | --- |
| Cc1ccc(CN2CCC3(CC2)CC(c2cccnc2)C(=O)N3C)o1 (configuration not stated) | 55.4% |
| Cc1nc(CCN)cc(N2CCC(O)(c3ccccc3)C2)n1 (configuration not stated) | 7.1% |
| CCc1n[nH]c(C2CN(C(=O)c3ccnc(C4CC4)n3)CCO2)n1 (configuration not stated) | 31.3% |
| CN(Cc1cccc(OC(F)(F)F)c1)C(=O)Cc1ccon1 | 19.5% |
| CC(C)CN1CC2(CCN(C(=O)C(O)c3ccccc3Cl)CC2)CC1=O (configuration not stated) | 6.88% |
| COc1cc(CCC(=O)N2CCC(c3cnccn3)CC2)on1 | 36.15% |
| CCC(=O)N1CCC(c2ncncc2C)CC1 | 21.1% |
| CN(Cc1nc2ccsc2c(=O)[nH]1)CC1CCCCC1 | -21.8% |
| CN(CCCc1cnn(C)c1)C(=O)C1CCN(C(=O)C2CCC2)CC1 | 38.7% |
| Cc1cnn(CCNC(C)c2nnc(-c3ccccc3)o2)c1 (configuration not stated) | 54.8% |
| Cc1nnc(N2C[C@H](C(=O)NCC3CC3)[C@@H]3CCO[C@@H]3C2)s1 | -19.7% |
| Cc1nccn1-c1nccnc1C1CCN(Cc2ccc(F)cc2)CC1 | 71.1% |
| Cn1cc(-c2nc(C3CCN(CC4CC4)CC3)cc3c2ncn3C)cn1 | 61.5% |
| COCCn1cnnc1C1CCCN(c2cnccn2)C1 (configuration not stated) | 30.4% |
| COCCN1C[C@@H]2CCCO[C@@H]2[C@H](NC(=O)c2cnccn2)C1 | -17% |
| Cc1csc(N2CCN(CC(=O)N3CCCC3)CC2C)n1 (configuration not stated) | 32.25% |
| Cc1csc(N2CCN(C(=O)c3cc(C4CC4)[nH]n3)CC2)n1 | 12% |
| O=C(Cc1ccccn1)N1CCN(C(=O)CC2CCCC2)CC1 | 3.73% |
| CCOc1ccc(CN(C)C(=O)NC(C)c2nncn2C)cc1 (configuration not stated) | -6.75% |
| Cc1nc(-c2cc(C(=O)NCCN3CCOCC3)c3ccccn23)cs1 | -11.6% |
| Cc1cnn(CC2CCN(CC(O)COc3ccc(F)cc3)CC2)c1 (configuration not stated) | 56.1% |
| O=c1c2cc3c(cc2nnn1Cc1ccccc1Cl)OCCO3 | 57.3% |

| SMILES | INHIBITION |
| --- | --- |
| Cc1ccc(CNc2n[nH]c(C)n2)cc1 | 46.6% |
| CCc1cc(NCc2cc3n(n2)CCCN(S(C)(=O)=O)C3)nc(C)n1 | 53% |
| COCCNc1ncc(-c2cc(C)no2)c(-c2ccco2)n1 | 47.4% |
| CN(C)c1ncccc1CNC(=O)NCc1cccs1 | 41.2% |
| CC(=O)NCCc1cc(N2CCN(C(C)=O)CC2)nc(C2CC2)n1 | 43.8% |
| COCCN(Cc1ccc(F)cc1Cl)C(=O)c1ccccn1 | 52.4% |
| COCCN1C(=O)CCC12CCN(C(=O)NC(C)C)CC2 | -38.4% |
| O=C(Nc1cccnc1)C1CN(C(=O)c2ccc3c(c2)OCO3)C1 | 34.6% |
| CCn1cc(NC(=O)NCc2ccc3c(c2)OCO3)cn1 | -25.9% |
| COc1ccccc1CN(C)Cc1ccnc(C2CCCO2)n1 (configuration not stated) | 14.755% |
| CCc1nnc(CNC2CCN(c3ncnc4c(C)csc34)CC2)s1 | 61.3% |
| COCC1CC2(CCN(Cc3ccco3)CC2)CN1C(C)C (configuration not stated) | 14.6% |
| Cc1nn(C)c2cnn(CCCNS(=O)(=O)Cc3ccccc3)c12 | 41.6% |
| c1ccc2oc(CCCN3CCCCC3Cn3cncn3)nc2c1 (configuration not stated) | -41.1% |
| Cc1cc(C)n(C2CCCN(C(=O)CCOc3ccccc3F)C2)n1 (configuration not stated) | -11.4% |
| CN1C(=O)c2ccc(NC(=O)CSc3ccc4c(c3)CCC4)cc2C1=O | 11.5% |
| Cc1nn(C)c(N2CCOCC2)c1CNC1CCc2ccccc2C1 (configuration not stated) | 35.7% |
| Oc1cccc(CNCC2CCCO2)c1 (configuration not stated) | 35.5% |
| Cc1cccc2c1NC1(CCCC1)NC2=O | 45.2% |
